Laboratory results as given in PubChem BioAssay AID1259341 (Broad Institute, 2017).

Biological target: Caspase recruitment domain-containing protein 9 (Homo sapiens) + E3 ubiquitin-protein ligase TRIM62 (Homo sapiens) (UniProt Q9H257+Q9BVG3)
Test: CARD9/TRIM62 protein interaction inhibitors – cell lysate, HEK293FT lysates, Luminex bead ELISA, primary screen (AID 1259341);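 note: PE anti-Flag signal of Flag-CARD9 captured by myc-TRIM62 beads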
Settings: PE fluorescence, hits give low values, concentration not given here;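 active = activity change under -35% in any replicate well, with more than 20 beads read in that well; inactive = the rest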

Chain of Caspase recruitment domain-containing protein 9 (Homo sapiens) + E3 ubiquitin-protein ligase TRIM62 (Homo sapiens) (Q9BVG3 whole entry, looked up, the tested form may be a part): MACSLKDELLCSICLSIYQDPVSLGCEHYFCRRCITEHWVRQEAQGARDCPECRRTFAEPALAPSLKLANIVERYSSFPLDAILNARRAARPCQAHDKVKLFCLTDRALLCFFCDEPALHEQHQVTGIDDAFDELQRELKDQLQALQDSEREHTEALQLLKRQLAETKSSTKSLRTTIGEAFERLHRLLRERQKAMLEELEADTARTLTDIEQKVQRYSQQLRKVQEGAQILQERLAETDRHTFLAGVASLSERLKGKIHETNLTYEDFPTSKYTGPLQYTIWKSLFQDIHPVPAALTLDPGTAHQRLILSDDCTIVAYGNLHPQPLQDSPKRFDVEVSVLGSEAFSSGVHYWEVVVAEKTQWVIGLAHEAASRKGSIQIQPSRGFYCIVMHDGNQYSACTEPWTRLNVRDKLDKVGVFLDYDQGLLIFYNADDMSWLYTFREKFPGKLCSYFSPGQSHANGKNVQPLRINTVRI
Chain of Caspase recruitment domain-containing protein 9 (Homo sapiens) + E3 ubiquitin-protein ligase TRIM62 (Homo sapiens) (Q9H257 whole entry, looked up, the tested form may be a part): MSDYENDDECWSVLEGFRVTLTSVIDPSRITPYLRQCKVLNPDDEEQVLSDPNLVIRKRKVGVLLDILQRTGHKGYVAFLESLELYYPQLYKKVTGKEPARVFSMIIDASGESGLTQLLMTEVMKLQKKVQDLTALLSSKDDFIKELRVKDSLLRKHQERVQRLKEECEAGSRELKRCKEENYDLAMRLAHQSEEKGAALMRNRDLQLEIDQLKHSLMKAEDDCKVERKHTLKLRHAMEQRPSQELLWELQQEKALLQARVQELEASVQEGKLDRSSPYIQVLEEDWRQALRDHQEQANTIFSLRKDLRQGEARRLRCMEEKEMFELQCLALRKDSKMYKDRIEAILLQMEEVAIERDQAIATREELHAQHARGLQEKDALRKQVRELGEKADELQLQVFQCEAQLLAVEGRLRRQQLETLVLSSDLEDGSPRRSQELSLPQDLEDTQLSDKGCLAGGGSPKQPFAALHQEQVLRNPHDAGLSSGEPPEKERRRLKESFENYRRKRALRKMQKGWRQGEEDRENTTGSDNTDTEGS

Activity change, negative = inhibition, inactive:
O=S(=O)(Nc1nc2ccc(S(=O)(=O)N3CCCCC3)cc2s1)c1ccccc1 -0.733%
C[C@H](CO)N1C[C@H](C)[C@@H](CN(C)C(=O)C2CCCCC2)OCCCC[C@H](C)Oc2ccc(NS(=O)(=O)c3ccccc3)cc2C1=O 6.21%
O=C(O)c1cc(-c2ccc(-c3ccc(F)cc3)o2)nc2ccccc12 -7.53%
O=C(NCCCN1CCOCC1)c1cc(-c2ccco2)nc2ccccc12 -23.9%
COc1ccc(-c2nc(SCC(=O)N3CCN(c4ccccc4OC)CC3)n[nH]2)cc1 23.5%
Cc1ccc(-c2nn(-c3ccccc3)cc2CN(Cc2ccccc2)C(=O)CCC(=O)O)o1 7.87%
C[C@H](CO)N1C[C@H](C)[C@@H](CN(C)CC2CCCCC2)OCCCC[C@H](C)Oc2ccc(NS(=O)(=O)c3cn(C)cn3)cc2C1=O 9.05%
COc1ccc(NC(=O)c2nc(Nc3ccccc3)c3ccccc3n2)cc1 4.26%
CCC1c2ccc(C)n2CCN1C(=O)Nc1ccccc1C(=O)OC (stereo not drawn) 22.8%
NC(=O)C1(N2CCCCC2)CCN(c2ncc(NC(=O)c3ccccc3F)cc2C(=O)O)CC1 -10.2%
O=C(COC(=O)c1cc(-c2ccco2)nc2ccccc12)NCc1ccc2c(c1)OCO2 3.18%
Cn1nnnc1SCCNCc1ccc(-c2cccc(C(F)(F)F)c2)o1 -0.39%
C[C@H](CO)N1C[C@H](C)[C@H](CN(C)C(=O)C2CCCCC2)OCCCC[C@H](C)Oc2ccc(NS(=O)(=O)c3cccs3)cc2C1=O 6.16%
